From PubChem BioAssay
Sampled rows, rich in hits. Any-hit rate of the full collection: about 3.3%.
14-3-3 Bad PPI – disrupts binding of bovine 14-3-3 zeta to phospho-Bad peptide. TR-FRET 14-3-3zeta/Dy647-pBad peptide displacement, 1 h. inhibition, % at 21.7 µM. hit rate 0.71% among 220,000;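 active = inhibition above about 70%, limit read from the data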
Target sequence (P63103 whole entry, looked up): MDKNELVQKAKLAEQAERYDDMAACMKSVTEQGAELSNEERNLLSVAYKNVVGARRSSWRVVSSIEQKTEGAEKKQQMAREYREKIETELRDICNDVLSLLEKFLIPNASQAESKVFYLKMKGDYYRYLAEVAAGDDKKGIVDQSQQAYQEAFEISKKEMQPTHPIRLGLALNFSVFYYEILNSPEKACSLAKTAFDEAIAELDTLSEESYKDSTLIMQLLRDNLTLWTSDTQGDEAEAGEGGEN
NCF1 inh – blocks human p47phox regulatory protein of NADPH oxidases; p47phox/p22phox peptide binding, fluorescence polarization, 2 h; inhibition, % at 24.7 µM; hit rate 0.53% among 220,000; AID 1274
Target sequence (P14598 whole entry, looked up): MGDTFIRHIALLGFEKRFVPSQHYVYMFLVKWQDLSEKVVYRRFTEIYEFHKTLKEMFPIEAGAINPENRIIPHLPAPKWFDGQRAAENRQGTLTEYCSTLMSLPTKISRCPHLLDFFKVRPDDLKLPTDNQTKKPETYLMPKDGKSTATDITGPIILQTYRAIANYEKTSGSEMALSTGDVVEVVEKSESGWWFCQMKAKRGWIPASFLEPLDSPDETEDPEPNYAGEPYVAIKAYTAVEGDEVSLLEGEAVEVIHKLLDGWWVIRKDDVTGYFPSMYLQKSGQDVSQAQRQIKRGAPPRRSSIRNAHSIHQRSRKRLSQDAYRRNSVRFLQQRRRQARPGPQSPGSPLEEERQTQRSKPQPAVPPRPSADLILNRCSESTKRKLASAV
Mcl1-Bid inh – disrupts binding of human Mcl-1 to Bid peptide; TR-FRET Mcl-1/Bid-Dy647 peptide binding, 1536-well; AID 1021; hit rate 0.97% among 220,000; Q07820; inhibition, % at 21.7 µM;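 active = compounds that cut the binding signal by more than half at the single screening dose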;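 note: His-tagged Mcl-1 with europium anti-His antibody binding Bid BH3 peptide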
eIF4E 4G PPI – inhibitors of eIF4E and eIF4G interaction in translation initiation; TR-FRET eIF4E-eIF4GI(517-606) binding, 2 h; inhibition, % at 21.7 µM; hit rate 0.37% among 220,000
Bim-Mcl-1 – disrupts Bim peptide binding to human Mcl-1; inhibition, % at 10 µM; Bead-based flow cytometry, Bim peptide-Mcl-1 binding; hit rate 0.1% among 190,000; in the data active = inhibition above about 40%
Mcl1 Noxa PPI – Mcl-1/Noxa interaction inhibition. Q07820. TR-FRET Mcl-1/Noxa peptide binding, 2 h. inhibition, % at 21.7 µM. hit rate 1.5% among 220,000;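 active = compounds that cut the protein-peptide binding signal by more than 50% relative to plate controls in a single-dose test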;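 note: His-tagged Mcl-1 with rhodamine Noxa BH3 peptide and terbium anti-His antibody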
Large screens that a line does not name were inactive; [ ] = dose if it differs, or a comment.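 Rule for the calls, unless noted: active = inhibition above about 30% (limit read from the data); inactive = the rest.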

COc1ccccc1/C=C(/NC(=O)c1ccc(Cl)cc1Cl)C(=O)O	14-3-3 Bad PPI 85
CCO[C@@H]1OC(C(=O)NCc2nc3ccccc3[nH]2)=C[C@H](C)[C@H]1CCCO	NCF1 inh 44.9
COc1ccc(C2C(C#N)=C(N)OC3=C2C(=O)CCC3)c(OC)c1OC (centres undefined)	none
O=C(Cn1cc2c(n1)CCCCC2)NCc1ccccn1	NCF1 inh 43.4
O=C(OCC(=O)N1CCOCC1)c1cccc(S(=O)(=O)N2CCCc3ccccc32)c1	none (no result: Bim-Mcl-1)
O=C(Cc1cccs1)Nc1nnc(SCC(=O)NC2CCCCC2)s1	none
O=C(Nc1ccccc1)c1ccc2ccccc2n1	14-3-3 Bad PPI 80
c1coc(C2Nc3cccc4cccc(c34)N2)c1	Mcl1 Noxa PPI 76.4
CCN(CC)c1ccc(C=C2C(=O)OC3(CCCCC3)OC2=O)cc1	none
O=C(NCCc1ccc(F)cc1)c1cc(-c2ccncc2)nc2ccccc12	none (no result: Bim-Mcl-1)
COc1ccc2[nH]c3c(=O)n(Cc4ccc(C(=O)N5CCCC5)cc4)c(=S)[nH]c3c2c1	Mcl1 Noxa PPI 78
CC(=O)Nc1ccc(Nc2nc(C)nc3c2oc2ccccc23)cc1	none
Nc1ccc(Cc2ccc(N)c(O)c2)cc1O	Mcl1 Noxa PPI 87
Cn1c(SCC(=O)Nc2ccc3nc(SCC(=O)N4CCCC4)sc3c2)nnc1-c1ccc(N)cc1	Mcl1 Noxa PPI 100
NS(=O)(=O)c1ccc(-c2ccc(/C=C3\C(=O)Nc4cc(Cl)ccc43)o2)cc1	14-3-3 Bad PPI 75, Mcl1 Noxa PPI 63
O=C(Nc1cccnc1)c1cccc(-c2cc3ccccc3oc2=O)c1	14-3-3 Bad PPI 78, Mcl1-Bid inh 57
Cc1ccc(-c2n[nH]c(=S)n2/N=C/C=C\c2ccccc2[N+](=O)[O-])cc1	none
COC(=O)c1ccc(N=NNc2cccc(Br)c2)cc1	none
O=C(CN1C2=NCCCN2c2ccccc21)c1ccc(Cl)cc1Cl	none
C/C(=N\NC(=O)COc1ccc(C#N)cc1)c1ccccc1OC(F)F	Bim-Mcl-1 49.0
Cc1ccc(C)c(NC(=O)CSc2nc3ccc(N4C(=O)c5ccccc5C4=O)cc3s2)c1	none
CN(C)CCCOc1ccc(Cl)cc1Br	Mcl1-Bid inh 53.4
COc1ccc(CNC(=O)Cn2nnc(-c3ccc(NC(=O)C4CCCCC4)cc3)n2)cc1	none
O=C(Nc1nc2ccccc2s1)c1cc2c(s1)-c1ccccc1OC2	Mcl1-Bid inh 57
CCOC(=O)c1c(NC(=O)COc2cccc3c2CCN(CC)C3=O)sc2c1CCC2	none
Cc1cc(C)nc(NC(=O)CSc2nc3ccccc3o2)n1	NCF1 inh 42.5
CCN(c1ccc(N=Cc2c(O)n(Cc3ccc(OC)cc3)c(=O)c3ccccc23)cc1)C(C)C	Mcl1 Noxa PPI 58.7 (no result: Bim-Mcl-1)
Cn1c(NC(=O)Cc2ccc(F)cc2)cc(=O)n(C)c1=O	Mcl1-Bid inh 65.4
CC(C)(C)c1ccc(C2CC2C(=O)N/N=C\c2cc3ccccc3nc2Cl)cc1 (centres undefined)	14-3-3 Bad PPI 84[fluorescence artefact?]
Cc1cc(C(=O)CN2C(=O)NC(CC(C)C)C2=O)c(C)n1-c1ccccc1F (centres undefined)	none
Cn1c(=O)c2ncn(CC(=O)Nc3cccc(-c4nc5ccccc5s4)c3)c2n(C)c1=O	Mcl1 Noxa PPI 64
FC(F)(F)c1ccc(Oc2ccc(Cl)cc2Br)nc1	none
CCCN(C(=O)c1cc2c(s1)CCC2)c1c(N)n(Cc2ccccc2)c(=O)[nH]c1=O	Mcl1 Noxa PPI 62 (no result: Bim-Mcl-1)
N/C(Cc1nc(-c2ccc(Br)cc2)cs1)=N\O	none
COc1ccc2c(c1O)C(=O)c1ccccc1C2=O	none
C=CCn1c(-c2cc(Cl)ccc2OC)n[nH]c1=S	none
Cc1ccc2cc(/C=N/NC(=O)CN3CCOCC3)c(Cl)nc2c1	Mcl1-Bid inh 74.1
COc1ccc(OC)c(NC(=O)c2ccc(OC3CSC3)cc2)c1	none
COc1ccc(NS(=O)(=O)c2cccc(C(=O)N/N=C/c3ccc4c(c3)OCCO4)c2)cc1	NCF1 inh 31, Mcl1-Bid inh 65
Cc1ccc(OCC(=O)NC(=S)Nc2cccc(NC(=O)c3ccccc3)c2)cc1	none
Cc1ccc(Cl)cc1Nc1nc(-c2sc(NC(=O)c3ccccc3)nc2C)cs1	14-3-3 Bad PPI 83[fluorescence artefact?], Mcl1-Bid inh 100, Mcl1 Noxa PPI 106
COC(=O)c1ccc(COc2ccc(/C=C(\C#N)c3nc4ccccc4[nH]3)cc2OC)o1	none
CC(C)(C)NC(=O)c1ccccc1-c1nc(-c2ccccc2Cl)no1	NCF1 inh 43
Oc1cc2c(cc1O)C1c3ccc(O)c(O)c3OCC1(O)C2 (centres undefined)	Mcl1 Noxa PPI 82
CSc1cccc(NC(=O)CCCOc2ccc(Cl)cc2Cl)c1	none
COc1ccc(C2=CC(=O)C=CC2=O)cc1	NCF1 inh 58, eIF4E 4G PPI 41, Mcl1 Noxa PPI 87 (no result: Bim-Mcl-1)
CCc1ccc(C(=O)CSc2ncn[nH]2)cc1	eIF4E 4G PPI 32
O=C(NCc1cccnc1)C(=O)Nc1ccc([N+](=O)[O-])cc1	none
CCCCCCC(=O)N/N=C(\C)Cc1ccccc1	Mcl1 Noxa PPI 70
CCOc1ccccc1NC(=O)c1cc(-c2ccncc2)nc2c(Cl)cccc12	14-3-3 Bad PPI 73, NCF1 inh 40, Mcl1-Bid inh 51
O=C(O)/C(=C\c1ccc(Cl)c([N+](=O)[O-])c1)c1ccc(S(=O)(=O)N2CCCCC2)s1	Mcl1 Noxa PPI 56
O=C(Cc1ccccc1)N/N=C/c1cccc([N+](=O)[O-])c1	none
Cc1cccc(CN2CCN(Cc3cccc(-n4cccn4)c3)CC2CCO)n1 (centres undefined)	none
C=C1C(=O)[C@@]23[C@H](O)C[C@@H]4C(C)(C)CC[C@H](O)[C@]4(C)[C@@H]2C[C@H](O)[C@@H]1[C@H]3O	Mcl1-Bid inh 80
CC(=O)NNC(=S)Nc1cccc(F)c1	none (no result: Bim-Mcl-1)
O=C1NC(=Nc2ccc(O)cc2)S/C1=C\C=C\c1ccco1	Mcl1 Noxa PPI 59.9 (no result: Bim-Mcl-1)
Cc1ccn2c(Nc3ccccc3C)c(-c3ccncc3)nc2c1	none
COc1ccc(C(=O)COc2ccc(F)cc2)c(O)c1C	none
Cc1cc(CNC(=O)C(C)n2nc(C)c([N+](=O)[O-])c2C)c2ccccc2n1 (centres undefined)	none
